# Screening results from PubChem BioAssay.
# MEP2 TOR yeast = modulators of TOR pathway MEP2-GFP in S. cerevisiae. S. cerevisiae MEP2-GFP strain, flow cytometry GFP, 3 h; 100% = DMSO control level. GFP response vs DMSO, % at 10 µM. 330,000 tested, 0.51% active;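 active = GFP response versus DMSO above a set limit, roughly screen mean plus 3 SD, cut at about 180% in these data; inconclusive = fewer than 70 cells counted for a yeast strain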;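 note: median GFP fluorescence of the barcode-gated MEP2-GFP cells per well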
# RPL19A-GFP yeast = yeast TOR pathway RPL19A-GFP modulation; S. cerevisiae RPL19A-GFP strain, flow cytometry, 3 h; active compounds read low; percent response vs DMSO, % at 10 µM; 330,000 tested, 0.3% active; AID 2025;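 active = percent response vs DMSO below 50%; inconclusive = fewer than 70 events counted for the yeast strain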;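 note: median channel GFP fluorescence of the barcoded RPL19A-GFP strain; ratio of sample median GFP to plate DMSO average so 100% = DMSO; lower means less RPL19A-GFP as with rapamycin TOR inhibition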
# LAP4-GFP MLPCN = modulators of TOR pathway LAP4-GFP in S. cerevisiae | 320,000 tested, 0.34% active | S. cerevisiae LAP4-GFP multiplex, flow cytometry GFP, 3 h; median GFP as percent of DMSO wells | GFP response vs DMSO, % at 10 µM | AID 2023;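 active = GFP response vs DMSO above a set limit, about the screen mean plus 3 SD, cut at about 150% in these data; inconclusive = under 70 cell events counted for the yeast strain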
# AGP1 TOR yeast = yeast TOR pathway AGP1-GFP modulation | S. cerevisiae AGP1-GFP multiplex flow cytometry, 3 h; GFP as percent of DMSO wells | GFP response vs DMSO, % at 10 µM | 320,000 tested, 0.02% active | AID 2066;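 active = GFP response relative to DMSO above a set limit, near screen average plus 3 SD, cut at about 150% in these data; inconclusive = fewer than 70 cells counted for the yeast strain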;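 note: median GFP channel fluorescence of the gated AGP1 strain per well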
# CIT2 TOR yeast = alters CIT2-GFP fluorescence in TOR pathway yeast screen | GFP response vs DMSO, % at 10 µM | AID 2029 | 320,000 tested, 0.065% active | S. cerevisiae CIT2-GFP strain, flow cytometry, 3 h; 100 means same as DMSO wells;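 active = GFP response relative to DMSO above a set limit, near the screen mean plus 3 SD, cut at about 150% in these data; inconclusive = Fewer than 70 cells measured for a yeast strain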;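 note: ratio of well median GFP fluorescence to mean of DMSO wells on the plate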
# An asterisk follows results filed as active; ? = inconclusive; · = not tested or not shown; [ ] = dose if it differs, or a comment. This is a sample that favours compounds with a hit; in the whole collection about 0.89% have one here.
SMILES,MEP2 TOR yeast,RPL19A-GFP yeast,LAP4-GFP MLPCN,AGP1 TOR yeast,CIT2 TOR yeast
CCc1ccc(NC(=O)CS(=O)CC(=O)Nc2ccc(N3CCOCC3)cc2)cc1 (stereo not given),99.2,102.5,96.1,106.4,105.8
COc1ccc(-c2noc(CCC(=O)NCCc3cccc(C)c3)n2)cc1,94.3,99.7,100.7,99.1,99.0
Cc1cccc(OCC(=O)Nc2ccc3c(C)cc(=O)oc3c2)c1,89.0,94.9,82.8,85.4,91.6
CC1CCCCC12NC(=O)N(CC(=O)NCc1ccco1)C2=O (stereo not given),99.2,94.8,99.2,93.4,93.4
Cc1cccn2c(=O)c3cc(C(=O)NC4CCCC4)c(=N)n(CCCN4CCOCC4)c3nc12,316.6*[may fluoresce violet],57.6,89.9,20.7,?
COc1cc(/C=N/NC(=O)C(=O)NCc2ccco2)cc(Cl)c1O,177.7*[may fluoresce violet],51.4,68.3,?,?
COc1ccc(/C=N/NC(=O)C2(C)NC(C)(C)Cc3ccccc32)cc1 (stereo not given),239.0*,80.3,158.4*,160.1*,148.2
COc1ccc(Cl)cc1C(=O)NCCCn1ccnc1,104.3,106.0,90.2,93.0,104.4
O=C(N/N=C/c1ccncc1)c1ccccc1,96.8,90.3,89.0,91.1,95.8
CCN(CC)C(=O)Cn1cc(C(=O)C(=O)NCCc2ccc(S(N)(=O)=O)cc2)c2ccccc21,106.0,106.0,109.3,108.9,103.1
COc1ccccc1-c1nnc(SCC(=O)N2CCOCC2)n1-c1ccccc1,100.0,95.3,97.9,99.5,102.7
COC(=O)c1ccc(NC(=S)NC(=O)C2CCC2)cc1,92.4,88.7,100.4,85.2,89.6
C=CC[C@H](CC(=O)N[C@H](CO)Cc1ccccc1)C(=O)N[C@@H](COC(=O)[C@@H](CC=C)Cc1ccc(F)cc1)Cc1c[nH]c2ccccc12,100.9,96.3,108.4,98.7,96.2
C=CCOc1ccc(/C(O)=C2/C(=O)C(=O)N(CCCN3CCOCC3)C2c2ccccc2)cc1 (stereo not given),315.5*[may fluoresce violet],29.2*[may fluoresce violet],88.5,?,?
CC(=O)Nc1ccc(SC[C@H](C)CN2CC[C@H](C(C)(C)C)CCC2=O)cc1,86.7,95.2,104.0,97.9,101.6
COCCCNC(=O)CC(NS(=O)(=O)c1ccc(Cl)cc1)c1ccco1 (stereo not given),103.8,104.9,100.1,106.4,110.8
COc1ccc(S(=O)(=O)Nc2cc(Cl)ccc2OC)cc1,99.1,94.0,103.6,96.5,98.3
O=C(/C=C/c1ccccc1[N+](=O)[O-])c1ccc(F)cc1,105.5,97.0,104.2,95.7,103.2
O=C(OC1CCOC1=O)c1ccc(S(=O)(=O)N2CCCCCC2)cc1 (stereo not given),177.9*[may fluoresce violet],62.9,74.5,?,?
O=C(Nc1ccc(F)cc1)C1CCCN(c2cnccn2)C1 (stereo not given),103.7,92.7,151.8*,113.2,109.3
Cc1cc(C(=O)CSc2nnc(-c3ccco3)o2)c(C)n1-c1ccc2c(c1)OCCO2,196.1*[may fluoresce violet],59.8,85.5,·,?
Cc1cccn2c(=O)c3cc(C(=O)NCCN4CCOCC4)c(=N)n(CCN4CCOCC4)c3nc12,?,43.8*[may fluoresce violet],83.5,?,?
CCOC(=O)c1sc(N2C(=O)C(O)=C(C(=O)c3ccco3)C2c2ccco2)nc1C (stereo not given),110.6,95.5,95.3,89.6,94.7
O=C(NCc1ccccc1Cl)C1CCN(S(=O)(=O)c2cccs2)CC1,205.4*[may fluoresce violet],41.7*[may fluoresce violet],56.0,?,?
c1ccc(-c2nnnn2-c2ccccc2)cc1,106.7,105.2,90.8,101.3,104.3
SMILES,MEP2 TOR yeast,RPL19A-GFP yeast,LAP4-GFP MLPCN,AGP1 TOR yeast,CIT2 TOR yeast
Cc1cc(OCc2cc(C(=O)N(C)C3CCOC3)no2)cc(C)c1Cl (stereo not given),120.8,27.2*[may fluoresce violet],84.1,?,?
Cc1ccccc1/C=C/C(=O)c1ccc([N+](=O)[O-])o1,165.5,67.2,222.4*[may fluoresce violet],16.0,?
CCOC(=O)C1(C)/C(=N/Nc2ccccc2Cl)C(=O)C(=O)N1c1ccccc1 (stereo not given),560.5*[may fluoresce violet],40.9*[may fluoresce violet],105.5,·,?
C[C@@]12C(=O)Nc3cc(Cl)ccc3C(=O)N1[C@H]1c3ccccc3OC[C@@H]1[C@@H]2c1ccccc1,90.5,101.6,121.1,87.5,96.7
COC(=O)c1cccc(NC(=O)Nc2ccc(Cl)cc2Cl)c1,721.0*[may fluoresce violet],51.0,110.1,20.0,?
Clc1ccc(Oc2ncnc3oc(-c4ccccc4)cc23)cc1,96.6,93.5,99.1,95.2,89.3
